# Records with an inconclusive call do not appear. A call without a number means that no potency is given here. Activity calls are given as the source filed them. The call rests on the fitted dose curve; in most records, active means well fitted curve in the direction sought with a large enough effect; inconclusive means small, poorly fitted or top-dose-only effect, or another doubt; inactive means no such curve, though single readings can be large or run the other way.
# Assay: qHTS Assay Multiplex Screening to Identify Dual Action Probes in a Cell Model of Huntington: Cytoprotection in HTT Q25 expressing cells (ATP)
# Conditions: PC12 HTT-Q25 inducible, ATP luminescence, 40 h; series mostly up to 46.1 µM
# Description: NIH Chemical Genomics Center [NCGC] NIH Molecular Libraries Probe Production centers Network [MLPCN] MLPCN Grant: MH084839-01A1 Assay Submitter (PI): Wei Zheng NCGC Assay Overview: Huntington's disease is a neurodegenerative disorder caused by a trinucleotide repeat expansion in Exon 1 of the Huntingtin gene. The CAG trinucleotide encodes glutamine and polyglutamine expansions cause cell death in selective areas of the brain. Huntington polyglutamine repeats have the tendency to form aggregates which are observable in later stages of the disease. The exact nature of the aggregates, whether toxic, protective, or insignificant, is unclear. A stable PC12 cell line containing a gene fusion of Exon 1 of the Huntingtin gene linked to GFP under the control of the inducible ecdysone promoter were used as the cell-based model of Huntington Disease for high throughput screening. Exon 1 of the Huntingtin gene contained an expansion of 103 polyglutamines (Q103) which, when expressed, caused cell death and distinct, bright GFP aggregates. The amount of cell death and the size and intensity of GFP aggregates increased over time and induction level. The cell death were quantified with a measurement of ATP content in the cells. A maximal 40-50% of cell death was observed when the Huntington gene was induced in this cell line. We optimized this assay in a homogeneous 1536 well format. A quantitative high throughput screen (qHTS) was conducted on the PC12 cells which were induced to express the toxic fusion construct. Small molecules which prevented cell death were identified by using a luminescent ATP quantification method (Perkin Elmer's ATPlite). To characterize compound effects on a different form of the HTT protein, PC12 cells stably containing a construct with an ecdysone inducible promoter expressing GFP fused to the exon 1 of HTTQ25 (Huntington protein which containing a 25 ployglutamine expansion) were used. Less cytoxicity occurs upon induction of HTTQ25.
# PC12 cells stably containing a construct with an ecdysone inducible promoter expressing GFP fused to the exon 1 of HTTQ25 (Huntington protein which containing a 25 ployglutamine expansion) were used. NCGC Assay Protocol Summary: Sequence, Parameter, Description 1, Reagent, 5 uL 1500 cells/well 1536 TC treated White clear bottom plate 2, Compound, 23 nL Tebufenozide inducer (100 nM final) to all columns 3, Compound, 23 nL 40 uM to 0.5 nM Libraries 4, Time, 40 hours at 37C 5, Reagent, 5 ul ATPLite cell death assay reagent 6, Detector, 4 sec integration with a Viewlux Luminescent Media consisted of phenol red free DMEM + 5% equine serum (Hyclone # SH30072.03 ), 5% supplemented Bovine Calf Serum (Hyclone # SH30074.03 ), 1x pen/strep, no G418
row,Compound,Potency
1,Cn1nnnc1Sc1ncnc2scc(-c3ccc(Cl)cc3)c12,inactive
2,Cn1nnnc1Sc1ncnc2scc(-c3cccc(F)c3)c12,inactive
3,Cn1nnnc1Sc1ncnc2scc(-c3cccc(C#N)c3)c12,inactive
4,Cn1nnnc1Sc1ncnc2scc(-c3ccc(-c4ccccc4)cc3)c12,inactive
5,Cn1nnnc1Sc1ncnc2scc(-c3ccc([N+](=O)[O-])cc3)c12,inactive
6,CC(=O)c1ccccc1-c1csc2ncnc(Sc3nnnn3C)c12,inactive
7,Cn1nnnc1Sc1ncnc2scc(-c3cccc(N)c3)c12,inactive
8,Cn1nnnc1Sc1ncnc2scc(-c3ccccc3[N+](=O)[O-])c12,inactive
9,Cn1nnnc1Sc1ncnc2scc(-c3cccc(C(F)(F)F)c3)c12,inactive
10,Cc1cccc(-c2csc3ncnc(Sc4nnnn4C)c23)c1,inactive
11,Cn1nnnc1Sc1ncnc2scc(-c3ccc(C(F)(F)F)cc3)c12,inactive
12,Cn1nnnc1Sc1ncnc2scc(-c3ccc(C(=O)OC(C)(C)C)cc3)c12,inactive
13,CC(=O)c1ccc(-c2csc3ncnc(Sc4nnnn4C)c23)cc1,inactive
14,Cn1nnnc1Sc1ncnc2scc(-c3ccc(Br)cc3)c12,inactive
15,Cn1nnnc1Sc1ncnc2scc(-c3cc4ccccc4o3)c12,inactive
16,Cn1nnnc1Sc1ncnc2scc(-c3ccsc3)c12,10 µM (active)
17,COc1ccccc1-c1csc2ncnc(Sc3nnnn3C)c12,inactive
18,Cn1nnnc1Sc1ncnc2scc(-c3ccccc3Br)c12,inactive
19,Cn1nnnc1Sc1ncnc2scc(-c3cccs3)c12,inactive
20,COc1cccc(-c2csc3ncnc(Sc4nnnn4C)c23)c1,31.6 µM (active)
21,COc1ccc(-c2csc3ncnc(Sc4nnnn4C)c23)cc1,inactive
22,Cn1nnnc1Sc1ncnc2scc(-c3cccc(Br)c3)c12,inactive
23,Cn1nnnc1Sc1ncnc2scc(-c3ccccc3C(F)(F)F)c12,inactive
24,Cn1nnnc1Sc1ncnc2scc(-c3ccccc3)c12,inactive
25,Cn1nnnc1Sc1ncnc2scc(-c3ccc(S(C)(=O)=O)cc3)c12,inactive
26,Cc1ccccc1-c1csc2ncnc(Sc3nnnn3C)c12,inactive
27,Cn1nnnc1Sc1ncnc2scc(-c3ccc(N)cc3)c12,inactive
28,Cn1nnnc1Sc1ncnc2scc(-c3cccc(Cl)c3)c12,inactive
29,Cn1nnnc1Sc1ncnc2scc(-c3ccc(F)cc3)c12,inactive
30,Cn1nnnc1Sc1ncnc2scc(-c3cccc4c3sc3ccccc34)c12,inactive

# — PubChem BioAssay AID2672 (National Center for Advancing Translational Sciences (NCATS), 2010)
